Data on 29 compounds can be found in PubChem BioAssay (NCATS).

SMILES strings stand for the structures. Several values for one entry are separate records, joined by “and”; a condition that tells them apart may be missing. Identical values can stand only once. Results filed as inconclusive are left out. Values without a mark were called inactive. Activity calls are given as the source filed them. Calls come from the whole dose curve; as a rule, active = well fitted cell-killing curve with a large enough effect; inconclusive = small, poorly fitted or top-dose-only effect, or effect the other way; inactive = no such curve, though single readings can be large or run the other way.

The nature of assay [1]: Viability qHTS for spleen associated tyrosine kinase inhibitor (SYKi) naive MV4-11 cells (AID 1963823). Note: nearly all actives have a fitted effect of over 40% in size. Put shortly:
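SYKi-naive MV4-11 AML cells, 500 per well, were exposed to library compounds for 72 hr at 37 C, 5% CO2. Viability was then read by CellTiter-Glo luminescence after 10 min at room temperature.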
In general terms: In qHTS, concentration-response curves come from the screen itself.

The nature of assay [2]: Viability qHTS for spleen associated tyrosine kinase inhibitor (SYKi) drug resistant MV4-11 cells (AID 1963824). Note: nearly all actives have a fitted effect of over 35% in size. In outline: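 CellTiter-Glo luminescence, read 10 min after reagent addition, reports viability after a 72 hr compound exposure. Cells are an MV4-11 line made resistant to SYK inhibition, seeded at 500 per well onto compound-containing plates.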
Potency is the fitted concentration of half-maximal effect.

In the case of `O=C(/C=C/c1ccc(O)c(O)c1)O[C@@H]1[C@@H](O)[C@H](OC2CCCCC2O)O[C@H](CO)[C@H]1O` (stereo partly drawn), the Potency entry in assay [1] and in assay [2] was “inactive” in each case.

`COC(=O)C1=CO[C@@H](O[C@@H]2O[C@H](CO)[C@@H](O)[C@H](O)[C@H]2O)[C@H]2[C@@H]1CC(OC)O[C@@H]2C` (stereo partly drawn): the Potency result in assay [1] and in assay [2] was “inactive” each time.

As to `COc1ccc(C(OC2OC(CO)C(O)C(O)C2O)C(C)O)cc1` (stereo not drawn), the Potency entry in assay [1] and in assay [2] was “inactive” each time.

`O=C(O[C@H]1[C@@H]2C=CO[C@@H](O[C@@H]3O[C@H](CO)[C@@H](O)[C@H](O)[C@H]3O)[C@@H]2[C@@]2(CO)O[C@@H]12)c1ccccc1`: the Potency result in assay [1] and in assay [2] was “inactive” each time.

For `OC1COC(OCC2OC(OCCc3ccccc3)C(O)C(O)C2O)C(O)C1O` (stereo not drawn), the Potency result in assay [1] and in assay [2] was “inactive” throughout.

`COC12CC3C(C(C)C1=CC(=O)O2)C(O)C(OC(C)=O)C1C(C)(C)C(OC(C)=O)CCC31C` (stereo not drawn): the Potency result in assay [1] and in assay [2] was “inactive” in each case.

With `Cc1ccc(C)c(NC(=O)CNS(=O)(=O)c2ccc3[nH]c(=O)oc3c2)c1`, the Potency result in assay [1] and in assay [2] was “inactive” throughout.

For the compound `CCCC(=O)Nc1cccc(NC(=O)c2ccccc2Br)c1`, the Potency result in assay [1] and in assay [2] was “inactive” each time.

For `COC(=O)C12C(=O)C(C)=C(O)C1(C)C(C)=CC1C34CCC(OC3=O)C(C)(C)C4CCC12C` (stereo not drawn), the Potency result in assay [1] and in assay [2] was “inactive” throughout.

In the case of `COc1ccc2c(c1)C(C(=O)N(Cc1ccc(N(C)C)cc1)c1ccc(C(C)C)cc1)CCC2` (stereo not drawn), the Potency in assay [1] was 16.4 µM (active); in assay [2], 14.6 µM (active).

`C=C1C(=O)O[C@@H]2/C=C(\CO)CC/C=C(/C=O)C[C@@H](O)[C@@H]12`: the Potency in assay [1] is 3.66 µM (active); in assay [2] it was 2.06 µM (active).

For the compound `COc1ccc(O[C@@H]2O[C@H](CO)[C@@H](O)[C@H](O)[C@H]2O)cc1OC`, the Potency entry in assay [1] and in assay [2] was “inactive” each time.

Take `CC(C)=CCC[C@](C)(O)[C@H]1CC[C@]2(C)[C@@H]1[C@H](O)CC1[C@@]3(C)CC[C@H](O)C(C)(C)[C@@H]3[C@@H](O[C@@H]3O[C@H](CO)[C@@H](O)[C@H](O)[C@H]3O[C@@H]3O[C@H](CO)[C@@H](O)[C@H](O)[C@H]3O)C[C@]12C` (stereo partly drawn): the Potency result in assay [1] and in assay [2] was “inactive” in each case.

Turning to `CC(CN1c2ccccc2Sc2ccccc21)N(C)C` (stereo not drawn), the Potency entry in assay [1] and in assay [2] was “inactive” in each case.

Take `Cn1nccc1Nc1nccc(-c2ccn([C@H](CO)c3ccc(Cl)c(F)c3)c(=O)c2)n1`: the Potency was 7.31 µM (active) in assay [1]; 4.61 µM (active) and 6.61 µM (active) in assay [2].

On to `COc1cc(/C=C/C(=O)OC(C)(C)C(OC2OC(CO)C(O)C(O)C2O)C(=O)OCc2ccc(OC3OC(CO)C(O)C(O)C3O)cc2)ccc1O` (stereo not drawn), for which the Potency result in assay [1] and in assay [2] was “inactive” in each case.

Consider `C=C1C(=O)O[C@H]2[C@H]1[C@@H](OC(=O)/C(C)=C\C)C[C@]1(C)O[C@@H]1[C@H]1O[C@H]1C(=C)[C@H]2O`, for which the Potency was 8.05 µM (active) in assay [1] and 3.6 µM (active) in assay [2].

As to `CCCC(NC(=O)/C(C#N)=C/c1cccc(Br)n1)c1ccccc1` (stereo not drawn), the Potency is 13 µM (active) in assay [1] and 9.2 µM (active) in assay [2].

For `C[C@@]12C[C@]3(O)O[C@H](O1)[C@]1(COC(=O)c4ccccc4)[C@H]3C[C@@]12O[C@@H]1O[C@H](CO)[C@@H](O)[C@H](O)[C@H]1O`, the Potency entry in assay [1] and in assay [2] was “inactive” throughout.

On to `CC1OC(O[C@@H]2[C@@H](O)[C@H](OC(=O)[C@]34CCC(C)(C)C[C@H]3C3=CCC5[C@@]6(C)CC[C@H](O[C@@H]7O[C@H](C(=O)O)[C@@H](O)[C@H](O[C@@H]8OC[C@@H](O)[C@H](O)[C@H]8O)[C@H]7O[C@@H]7O[C@H](CO)[C@H](O)[C@H](O)[C@H]7O)[C@@](C)(C=O)C6CC[C@@]5(C)[C@]3(C)C[C@H]4O)O[C@H](C)[C@@H]2OC2OC(C)C(OC3OCC(O)C(O)C3O)C(O)C2O)C(O)C(O)C1O` (stereo partly drawn), for which the viability (% of control) in assay [1] was 94.8% [at 9.25 µM]. Further, the viability, % of control in assay [2] was 106% [at 9.25 µM].

With `C=C1C(OC(C)=O)C(=O)C2C(C)(C)C(O)CCC2(C)C1CC(OC(C)=O)/C(C)=C/COC(C)=O` (stereo not drawn), the Potency result in assay [1] and in assay [2] was “inactive” in each case.

As for `N#Cc1c(Oc2ccc(F)c(NC(=O)Cc3cccc(C(F)(F)F)c3)c2)ccc2nc(NC(=O)C3CC3)sc12`, the Potency in assay [1] was 1.46 µM (active); in assay [2], 1.64 µM (active).

For `Cc1ccc(C2(COC(=O)C(C)C)CO2)c(OC(=O)C(C)C)c1` (stereo not drawn), the Potency is 1.8 µM (active) in assay [1] and 2.02 µM (active) in assay [2].

For the compound `CC1(C)C=Cc2c(ccc3c2N=C2C(C)(C)[C@@H]4C[C@]56CCCN5C(=O)[C@@]4(C[C@]23O)NC6=O)O1`, the Potency entry in assay [1] and in assay [2] was “inactive” throughout.

With `C=C1CN(Cc2ccc(C(=O)Nc3ccccc3N)cc2)C(=O)c2ccccc21`, the Potency in assay [1] was 0.651 µM (active); in assay [2], 0.517 µM (active).

Turning to `OCC1OC(Oc2cc(O)cc(/C=C/c3ccc(O)cc3)c2)C(O)C(O)C1O` (stereo not drawn), the Potency entry in assay [1] and in assay [2] was “inactive” each time.

In the case of `CC1OC(OC2C(O)C(OC3CCC4(C)C(CCC5(C)C4CC=C4C6CC(C)(COC7OC(CO)C(O)C(O)C7O)CC(O)C6(C)CCC45C)C3(C)C)OC(C(=O)O)C2O)C(O)C(O)C1OC1OCC(O)C(O)C1O` (stereo not drawn), in assay [1], the viability (% of control) was 54% [at 9.25 µM]. Moreover, the viability, % of control in assay [2] is 85% [at 9.25 µM].

On to `COC(=O)c1c(C)cc(OC(=O)c2c(C)cc(OC)cc2OC)cc1O[C@@H]1O[C@H](CO)[C@@H](O)[C@H](O)[C@H]1O`, for which the Potency entry in assay [1] and in assay [2] was “inactive” each time.

On to `CC1(C)CC[C@]2(C(=O)O)[C@H](O)C[C@]3(C)C(=CCC4[C@@]5(C)CC[C@H](O[C@@H]6OC[C@@H](O)[C@H](O)[C@H]6O)[C@@](C)(C(=O)O)C5CC[C@]43C)[C@@H]2C1` (stereo partly drawn), for which the Potency entry in assay [1] and in assay [2] was “inactive” in each case.
